# Data taken from PubChem BioAssay AID1159580 (chemical genetic matrix, 2015).
# The campaign covered roughly 5,500 compounds. About 2,000 (36%) were called active. About 18% were inconclusive and are not listed. Some of the results follow. Values without a mark were called inactive. Cut-off read from the data, not from the text of the source: active = normalized growth mostly below about 0.91 (no sharp cut-off); inconclusive = no clear call, values can overlap the other calls; inactive = mostly above about 0.92.
# Assay: chemical genetic growth profiling, strain panel (AID 1159580);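 note: tested at 20 µM; growth read once vehicle control cultures reached saturation at 30 °C; 1 = growth at the plate median or of vehicle wells; lower values mean less growth of the strain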
# Conditions: growth OD
structure (smiles),measurement,setting,value
CC(=O)Nc1nnc(S(N)(=O)=O)s1,normalized growth,"S. cerevisiae deletion strains, locus YKL009W, strain mrt4, stronger effect = lower value",1.03
same,normalized growth,"S. cerevisiae deletion strains, locus YKL068W, stronger effect = lower value",1
same,normalized growth,"S. cerevisiae deletion strains, locus YKL085W, strain MDH1 (second series), stronger effect = lower value",1.01
same,normalized growth,"S. cerevisiae deletion strains, locus YKL085W, strain MDH1, stronger effect = lower value",1.01
same,normalized growth,"S. cerevisiae deletion strains, locus YKL160W, strain elf1, stronger effect = lower value",1
same,normalized growth,"S. cerevisiae deletion strains, locus YKL190W, strain CNB1, stronger effect = lower value",0.569 (active)
same,normalized growth,"S. cerevisiae deletion strains, locus YKR001C, strain vps1, stronger effect = lower value",0.884 (active)
same,normalized growth,"S. cerevisiae deletion strains, locus YKR026C, strain gcn3, stronger effect = lower value",1
same,normalized growth,"S. cerevisiae deletion strains, locus YKR091W, strain srl3, stronger effect = lower value",1.01
same,normalized growth,"S. cerevisiae deletion strains, locus YLL001W, strain dnm1, stronger effect = lower value",1.01
same,normalized growth,"S. cerevisiae deletion strains, locus YLL026W, stronger effect = lower value",1.01
same,normalized growth,"S. cerevisiae deletion strains, locus YLL041C, strain sdh2, stronger effect = lower value",1.01
same,normalized growth,"S. cerevisiae deletion strains, locus YLR027C, strain aat2, stronger effect = lower value",1.01
same,normalized growth,"S. cerevisiae deletion strains, locus YLR039C, strain RIC1, stronger effect = lower value",0.423 (active)
same,normalized growth,"S. cerevisiae deletion strains, locus YLR058C, strain SHM2, stronger effect = lower value",0.837 (active)
same,normalized growth,"S. cerevisiae deletion strains, locus YLR102C, strain apc9, stronger effect = lower value",0.99
same,normalized growth,"S. cerevisiae deletion strains, locus YLR113W, strain HOG1, stronger effect = lower value",0.982
same,normalized growth,"S. cerevisiae deletion strains, locus YLR221C, strain rsa3, stronger effect = lower value",0.986
same,normalized growth,"S. cerevisiae deletion strains, locus YLR258W, strain gsy2, stronger effect = lower value",1.01
same,normalized growth,"S. cerevisiae deletion strains, locus YLR262C, strain YPT6 (second series), stronger effect = lower value",1.04
same,normalized growth,"S. cerevisiae deletion strains, locus YLR262C, strain YPT6, stronger effect = lower value",0.321 (active)
same,normalized growth,"S. cerevisiae deletion strains, locus YLR268W, strain sec22, stronger effect = lower value",0.895
same,normalized growth,"S. cerevisiae deletion strains, locus YLR320W, strain mms22, stronger effect = lower value",0.99
same,normalized growth,"S. cerevisiae deletion strains, locus YLR330W, strain CHS5, stronger effect = lower value",0.557 (active)
same,normalized growth,"S. cerevisiae deletion strains, locus YLR342W, strain FKS1 (second series), stronger effect = lower value",0.496 (active)
same,normalized growth,"S. cerevisiae deletion strains, locus YLR342W, strain FKS1, stronger effect = lower value",1.02
same,normalized growth,"S. cerevisiae deletion strains, locus YLR357W, strain rsc2, stronger effect = lower value",1
same,normalized growth,"S. cerevisiae deletion strains, locus YLR370C, strain arc18, stronger effect = lower value",0.996
same,normalized growth,"S. cerevisiae deletion strains, locus YLR371W, strain rom2, stronger effect = lower value",0.945
same,normalized growth,"S. cerevisiae deletion strains, locus YLR384C, strain iki3, stronger effect = lower value",1
same,normalized growth,"S. cerevisiae deletion strains, locus YLR418C, strain cdc73, stronger effect = lower value",0.637 (active)
same,normalized growth,"S. cerevisiae deletion strains, locus YML016C, strain PPZ1, stronger effect = lower value",0.412 (active)
same,normalized growth,"S. cerevisiae deletion strains, locus YML032C, strain rad52, stronger effect = lower value",1.01
same,normalized growth,"S. cerevisiae deletion strains, locus YML120C, strain ndi1, stronger effect = lower value",1.02
same,normalized growth,"S. cerevisiae deletion strains, locus YML124C, strain tub3, stronger effect = lower value",1.01
same,normalized growth,"S. cerevisiae deletion strains, locus YMR058W, strain fet3, stronger effect = lower value",1.02
same,normalized growth,"S. cerevisiae deletion strains, locus YMR078C, strain ctf18, stronger effect = lower value",0.994
same,normalized growth,"S. cerevisiae deletion strains, locus YMR125W, strain sto1, stronger effect = lower value",0.989
same,normalized growth,"S. cerevisiae deletion strains, locus YMR129W, stronger effect = lower value",1.02
same,normalized growth,"S. cerevisiae deletion strains, locus YMR205C, strain PFK2, stronger effect = lower value",1.01
same,normalized growth,"S. cerevisiae deletion strains, locus YMR223W, strain ubp8, stronger effect = lower value",0.904
same,normalized growth,"S. cerevisiae deletion strains, locus YMR231W, strain pep5, stronger effect = lower value",0.993
same,normalized growth,"S. cerevisiae deletion strains, locus YMR263W, strain SAP30, stronger effect = lower value",0.809 (active)
same,normalized growth,"S. cerevisiae deletion strains, locus YMR307W, strain GAS1, stronger effect = lower value",0.439 (active)
same,normalized growth,"S. cerevisiae deletion strains, locus YNL067W, strain RPL9B, stronger effect = lower value",0.755 (active)
same,normalized growth,"S. cerevisiae deletion strains, locus YNL071W, strain lat1, stronger effect = lower value",1.01
same,normalized growth,"S. cerevisiae deletion strains, locus YNL128W, strain TEP1, stronger effect = lower value",1
same,normalized growth,"S. cerevisiae deletion strains, locus YNL175C, strain NOP13, stronger effect = lower value",1.03
same,normalized growth,"S. cerevisiae deletion strains, locus YNL183C, strain NPR1, stronger effect = lower value",0.959
same,normalized growth,"S. cerevisiae deletion strains, locus YNL197C, strain WHI3, stronger effect = lower value",1
same,normalized growth,"S. cerevisiae deletion strains, locus YNL209W, strain ssb2, stronger effect = lower value",1.01
same,normalized growth,"S. cerevisiae deletion strains, locus YNL224C, strain SQS1, stronger effect = lower value",0.996
same,normalized growth,"S. cerevisiae deletion strains, locus YNL233W, strain BNI4, stronger effect = lower value",0.792 (active)
same,normalized growth,"S. cerevisiae deletion strains, locus YNL248C, strain rpa49, stronger effect = lower value",0.971
same,normalized growth,"S. cerevisiae deletion strains, locus YNL250W, strain rad50, stronger effect = lower value",1.01
same,normalized growth,"S. cerevisiae deletion strains, locus YNL271C, strain bni1, stronger effect = lower value",1.01
same,normalized growth,"S. cerevisiae deletion strains, locus YNL298W, strain CLA4, stronger effect = lower value",1
same,normalized growth,"S. cerevisiae deletion strains, locus YNL307C, strain MCK1, stronger effect = lower value",0.846 (active)
same,normalized growth,"S. cerevisiae deletion strains, locus YNL322C, strain KRE1 (second series), stronger effect = lower value",1.01
same,normalized growth,"S. cerevisiae deletion strains, locus YNL322C, strain KRE1, stronger effect = lower value",0.592 (active)
same,normalized growth,"S. cerevisiae deletion strains, locus YNR049C, strain mso1, stronger effect = lower value",1.02
same,normalized growth,"S. cerevisiae deletion strains, locus YNR052C, strain pop2, stronger effect = lower value",0.995
same,normalized growth,"S. cerevisiae deletion strains, locus YOL006C, strain TOP1, stronger effect = lower value",0.141 (active)
same,normalized growth,"S. cerevisiae deletion strains, locus YOL012C, strain htz1",0.275
same,normalized growth,"S. cerevisiae deletion strains, locus YOL147C, strain pex11, stronger effect = lower value",1.01
same,normalized growth,"S. cerevisiae deletion strains, locus YOR001W, strain rrp6, stronger effect = lower value",1.02
same,normalized growth,"S. cerevisiae deletion strains, locus YOR061W, strain CKA2, stronger effect = lower value",0.702 (active)
same,normalized growth,"S. cerevisiae deletion strains, locus YOR069W, strain VPS5, stronger effect = lower value",0.826 (active)
same,normalized growth,"S. cerevisiae deletion strains, locus YOR070C, strain gyp1, stronger effect = lower value",1
same,normalized growth,"S. cerevisiae deletion strains, locus YOR080W, strain dia2, stronger effect = lower value",1.01
same,normalized growth,"S. cerevisiae deletion strains, locus YOR083W, strain WHI5 (second series), stronger effect = lower value",1.02
same,normalized growth,"S. cerevisiae deletion strains, locus YOR083W, strain WHI5, stronger effect = lower value",0.993
same,normalized growth,"S. cerevisiae deletion strains, locus YOR106W, strain vam3, stronger effect = lower value",1.02
same,normalized growth,"S. cerevisiae deletion strains, locus YOR136W, strain idh2, stronger effect = lower value",0.979
same,normalized growth,"S. cerevisiae deletion strains, locus YOR144C, strain elg1, stronger effect = lower value",1.01
same,normalized growth,"S. cerevisiae deletion strains, locus YOR184W, strain ser1, stronger effect = lower value",0.885
same,normalized growth,"S. cerevisiae deletion strains, locus YOR231W, strain MKK1, stronger effect = lower value",0.987
same,normalized growth,"S. cerevisiae deletion strains, locus YOR265W, strain rbl2, stronger effect = lower value",1.01
same,normalized growth,"S. cerevisiae deletion strains, locus YOR270C, strain vph1, stronger effect = lower value",1
same,normalized growth,"S. cerevisiae deletion strains, locus YOR290C, strain snf2, stronger effect = lower value",1
same,normalized growth,"S. cerevisiae deletion strains, locus YOR316C, strain cot1, stronger effect = lower value",0.982
same,normalized growth,"S. cerevisiae deletion strains, locus YPL051W, strain arl3, stronger effect = lower value",1
same,normalized growth,"S. cerevisiae deletion strains, locus YPL078C, strain atp4, stronger effect = lower value",1.02
same,normalized growth,"S. cerevisiae deletion strains, locus YPL106C, strain sse1, stronger effect = lower value",0.998
same,normalized growth,"S. cerevisiae deletion strains, locus YPL240C, strain hsp82, stronger effect = lower value",1
same,normalized growth,"S. cerevisiae deletion strains, locus YPL241C, strain CIN2, stronger effect = lower value",0.645 (active)
same,normalized growth,"S. cerevisiae deletion strains, locus YPL256C, strain CLN2, stronger effect = lower value",0.992
same,normalized growth,"S. cerevisiae deletion strains, locus YPR119W, strain clb2, stronger effect = lower value",1.01
same,normalized growth,"S. cerevisiae deletion strains, locus YPR141C, strain kar3, stronger effect = lower value",1.01
same,normalized growth,"S. cerevisiae deletion strains, locus YPR163C, strain tif3, stronger effect = lower value",0.987
same,normalized growth,"S. cerevisiae deletion strains, locus YPR167C, strain met16, stronger effect = lower value",0.964
same,normalized growth,"S. cerevisiae deletion strains, strain wtn01, stronger effect = lower value",0.874 (active)
same,normalized growth,"S. cerevisiae strains, strain wild type, stronger effect = lower value",0.533 (active)
